Values joined by “and” are separate entries in the source; they are usually repeats but may differ in a detail not shown here. Equal values may be shown once. About 4,000 (25%) of roughly 16,000 compounds were called active. About 26% were inconclusive and are not listed. Calls come from the whole dose curve; as a rule, active = well fitted curve in the direction sought with a large enough effect; inconclusive = small, poorly fitted or top-dose-only effect, or effect the other way; inactive = no such curve, though single readings can be large or run the other way. Not all results are given here. Where a structure was tested more than once in an assay, its records may differ in their call.
What follows are molecules tested against Cytochrome P450 2C9 (Homo sapiens) (UniProt P11712) (assay: Cytochrome panel assay with activity outcomes). Settings: recombinant CYP, pro-luciferin dealkylation, luminescence, p450-cyp2c9; series mostly up to 57.1 µM.
% is set by controls: 0 for no effect and ±100 for the full control effect.

Sequence of Cytochrome P450 2C9 (Homo sapiens) (P11712 whole entry, looked up): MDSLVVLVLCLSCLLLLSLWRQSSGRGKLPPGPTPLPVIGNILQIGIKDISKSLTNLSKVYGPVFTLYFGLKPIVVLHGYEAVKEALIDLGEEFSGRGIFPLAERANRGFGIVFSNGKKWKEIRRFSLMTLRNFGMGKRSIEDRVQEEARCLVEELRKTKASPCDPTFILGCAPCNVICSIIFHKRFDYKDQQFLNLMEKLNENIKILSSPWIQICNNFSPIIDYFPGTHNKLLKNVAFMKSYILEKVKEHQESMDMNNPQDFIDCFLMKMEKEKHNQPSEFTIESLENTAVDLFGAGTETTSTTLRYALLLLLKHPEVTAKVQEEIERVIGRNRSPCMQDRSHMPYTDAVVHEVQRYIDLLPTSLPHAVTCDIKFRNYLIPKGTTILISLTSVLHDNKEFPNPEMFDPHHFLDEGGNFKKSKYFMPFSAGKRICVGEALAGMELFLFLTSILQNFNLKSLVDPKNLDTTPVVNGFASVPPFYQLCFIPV

Compound	activity, negative = inhibition	AC50
Cc1noc2ncnc(Oc3ccc4ccccc4c3)c12	–	25.1 µM (active)
CCOc1ccc(CCNC(=O)C2CCN(S(=O)(=O)CC)CC2)cc1OCC	–	inactive
COC(=O)[C@@]1(Cc2ccccc2)[C@H]2c3cc(C(=O)N4CCCC4)n(CC4CC4)c3C[C@H]2CN1C(=O)c1ccccc1	–	1 µM (active)
CC(C)NC[C@@H](O)COc1ccc(CCOCC2CC2)cc1	–	inactive and 631 nM (active)
C=CCn1cc(Cl)c(=O)n(CC=C)c1=O	–	inactive
Cc1ccc(-c2nc3ccccc3o2)cc1NC(=O)Cc1cccs1	–	inactive
Cc1ccc2nc(-c3cccnc3)oc2c1	–	25.1 µM (active)
COc1ccc(C(=O)NC(=S)NCc2ccccc2)cc1	–	15.8 µM (active)
O=C(NCc1ccccc1)c1ccc2c(c1)C(=O)N(CC1CCCO1)C2=O (stereo not given)	–	inactive
CCOc1cc(/C=C2\C(=O)N(Cc3ccc(C)cc3)C(C)=C2C(=O)OC)ccc1O	–	1.41 µM (active)
O=C(COc1cccc(NC(=O)c2cccc([N+](=O)[O-])c2)c1)c1ccc(Br)cc1	–	0.891 µM (active)
COc1ncc2nc(-c3cc(F)cc(F)c3)c(=O)n(-c3ccccc3)c2n1	–	inactive
Cc1ccc(OCC(=O)NNC(=O)CCc2ccccc2)cc1	–	inactive
CN1CCN(S(=O)(=O)c2cc([N+](=O)[O-])ccc2N2CCCCCC2)CC1	–	inactive
COc1cccc(=O)c2c(C)n(-c3cc(C)cc(C)c3)c(C)c12	–	3.98 µM (active)
Cc1cc(C(F)F)n2nc(C(=O)Nc3sc4c(c3C#N)CCC(C)C4)nc2n1 (stereo not given)	–	inactive
Cc1cc(NC(=O)CSc2nc3ccsc3c(=O)n2CCCCC(=O)O)no1	–	inactive
Cc1ccc(/C=N/NC(=O)c2cccs2)cc1[N+](=O)[O-]	–	3.98 µM (active)
C/C(=C\C(=O)c1ccc(Br)cc1)NCc1ccc2c(c1)OCO2	–	11.2 µM (active)
O=C(O)c1ccc(NCc2nc3cc4ccccc4cc3[nH]2)cc1	8.12% [at 11.4 µM] (inactive)	–
CC(=O)c1ccc(S(=O)(=O)NC(=O)NC2CCCCC2)cc1	-9.98% [at 25.6 µM] (inactive)	–
O=C(NCc1cc(F)cc2c1OCCO2)[C@H]1C[C@@H]1[C@H](NP(=O)(c1ccccc1)c1ccccc1)c1ccccc1	–	12.6 µM (active)
COc1ccc(CNc2ncnc3ccc(-c4c(C)noc4C)cc23)c(OC)c1	-23.3% [at 2.29 µM] (inactive)	–
CO[C@H]1COC(=O)C/C=C\[C@@H](C)COC(=O)[C@@H](C)NC(=O)C/C=C\[C@@H]1C	-12.1% [at 11.4 µM] (inactive)	–
COn1c(SCc2ccc(C)cc2C)nc2ccccc2c1=O	–	0.282 µM (active)
O=c1c(-c2ccc(F)c(F)c2)nc2cncnc2n1C1CC1	–	inactive
CCCC(C(=O)OCCN(CC)CC)(c1ccccc1)c1ccccc1	–	inactive
CN(C)c1ccc(-c2nc(N3CCNCC3)c3ccccc3n2)cc1	0.369% [at 2.29 µM] (inactive)	–

Compound	activity, negative = inhibition	AC50
COc1ncc2nc(-c3cn(C)c4ccccc34)c(=O)n(C)c2n1	–	inactive
C[C@@H](C(=O)Nc1ccc2ccccc2c1)[C@@H]1C[C@@]1(C)[C@@H](NC(=O)c1cnccn1)c1ccccc1	–	0.0631 µM (active)
O=C(c1cnc(-c2ccccc2)s1)c1ccc(Cl)cc1Cl	–	20 µM (active)
CN(C)CCCN1c2ccccc2Sc2ccc3ccccc3c21	-11.1% [at 11.4 µM] (inactive)	–
Cc1cc(N2CCN(c3nc4ccccc4s3)CC2)n2ncnc2n1	–	inactive
O=c1c(O)c(-c2ccc(O)c(O)c2)oc2cc(O)cc(O)c12	–	inactive
Cc1ccc(C)c(C(=N)c2ccccc2Cc2ccccc2)c1	-26.1% [at 11.4 µM] (inactive)	–
CN1[C@@H](CC(=O)c2ccccc2)CCC[C@@H]1C[C@@H](O)c1ccccc1	–	inactive
O=C(Nc1ccccc1)N1CCC2(CC1)CCN(S(=O)(=O)c1ccccc1)CC2	–	inactive
NC/C=C\C(=O)O	–	inactive
N[C@@H](COP(=O)(O)O)C(=O)O	–	inactive
COc1ccc2cc(C#N)c(SCC(=O)NNC(=O)Cc3ccccc3)nc2c1	–	inactive
Cn1cc(-c2nc3cncnc3n(C3CC3)c2=O)c2ccccc21	–	inactive
O=c1[nH][nH]c(C(F)(F)F)c1C=Nc1ccccc1Cl	–	inactive
CC(=O)c1ccc(NC(=O)C2(c3ccccc3)CCOCC2)cc1	–	5.01 µM (active)
CC(NC(=O)c1cccc(F)c1)C(c1cccs1)N1CCN(C)CC1 (stereo not given)	–	inactive
Cc1cc(=Nc2ccc3c(c2)c(N)cc(C)[n+]3C)nc(N)n1C	13% [at 11.4 µM] (inactive)	–
O=C(O)C12CC3(C(=O)O)CC(C(=O)O)(CC(C(=O)O)(C1)C3=O)C2=O	-3.16% [at 11.4 µM] (inactive)	–
Cc1c(NC(C)C)c(=O)n(-c2ccccc2)n1C	–	inactive
CN(C)c1ccc(-c2cncnc2NCc2ccccc2)cc1	-13.6% [at 2.29 µM] (inactive)	–
COc1ccc(CCCC(=O)NC2CCCCC2)cc1	–	10 µM (active)
Cc1cnc(CNc2ncnc3ccc(-c4ccc5c(c4)OCO5)cc23)cn1	-11.4% [at 2.29 µM] (inactive)	–
CC(=O)NCCNc1ncnc2ccc(-c3ccccc3C)cc12	-0.544% [at 2.29 µM] (inactive)	–
COc1ccc(Oc2ncc3nc(CCc4ccccc4)c(=O)n(C)c3n2)cc1	–	10 µM (active)
Cn1cccc1C(=O)N1CCC2(CCN(Cc3ccncc3)CC2)CC1	–	10 µM (active)
CCOC(=O)COc1c(OC)cc(Cl)cc1C1Nc2ccccc2C(=O)N1c1cccc(C)c1 (stereo not given)	–	0.708 µM (active)
COc1ccc(CNc2nc(-c3cccc(NS(C)(=O)=O)c3)nc3ccccc23)c(OC)c1	–	0.158 µM (active)
